Source: PubChem
TDP1 cell noCPT: qHTS for Inhibitors of human tyrosyl-DNA phosphodiesterase 1 (TDP1): qHTS in cells in absence of CPT; DT40 Tdp1-/- hTDP1 cells, no CPT, ATP luminescence, 48 h; 15% of 420,000 active; Potency, µM (series often up to 46.2 µM), inactives show at the highest dose activity change, negative = growth inhibition, usual class: inhibitors; AID 686978, 2013; also: potency is read from the fitted curve at half-maximal effect; nearly all actives have a fitted effect of over 55% in size
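A cellular qHTS used chicken DT40 cells lacking endogenous Tdp1 but carrying stably transfected human TDP1. Compounds were applied without camptothecin, and cell growth kinetics were judged by ATP-dependent luminescence after ≥48 hr.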
uPA generation: qHTS for Inhibitors of Cell Surface uPA Generation; cell surface uPA generation assay, qHTS; Potency, µM (doses to about 38.3 µM), without a hit: at the highest dose activity change, negative = inhibition, actives largely listed as inhibitors; 0.31% of 330,000 active; active = well fitted inhibition curve with a large enough effect; inconclusive = small, poorly fitted or top-dose-only effect; inactive = no such curve, though single readings can be large or run the other way; tested in mouse RAW 264.7 cells; also: potency is read from the fitted curve at half-maximal effect; nearly all actives have a fitted effect of over 55% in size
HT1080NT lethal: qHTS for induction of synthetic lethality in tumor cells producing 2HG: qHTS for the HT-1080-NT fibrosarcoma cell line | HT-1080-NT fibrosarcoma viability, CellTiter-Glo ATP luminescence, 48 h | Potency, µM (titrated, usually from 46.1 µM), inactives show at the highest dose activity, negative = less viability, actives largely listed as cytotoxic | 1.6% of 360,000 active;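 also: NT is the 2HG producing partner of a matched IDH1 knockdown line; potency is read from the fitted curve at half-maximal effect; 0% = DMSO-treated cells and -100% = media-only wells without cells; nearly all actives have a fitted effect of over 55% in size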
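HT-1080-NT fibrosarcoma cells (2HG-overproducing), 750 cells/well in RPMI with 5% FBS, dosed after 2 h and incubated 48 h at 37C. CellTiter-Glo luminescence normalized to DMSO and no-cell wells; concentration-response curves fitted and classed.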
IL-1B inflam inh: qHTS for Inhibitors of Inflammasome Signaling: IL-1-beta AlphaLISA Primary Screen; THP-1 LPS/ATP IL-1B secretion, AlphaLISA, 16 h; active compounds read low; activity change, % at 57.5 µM; 4.7% of 360,000 active; AID 743279, 2014; in the data active = activity change below about -50%; inconclusive = mostly about -30% to -49%
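THP-1 cells pretreated 1 hr with compounds (up to 57.5 uM final), then stimulated with LPS (250 ng/mL final) plus ATP (1.25 mM final); secreted IL-1B measured by AlphaLISA after 16 hr, decreased signal indicating inhibition.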
DT40 TDP1 CPT: qHTS for Inhibitors of human tyrosyl-DNA phosphodiesterase 1 (TDP1): qHTS in cells in presence of CPT. chicken DT40 Tdp1-/-;hTDP1 cells + 20 nM CPT, ATP luminescence, 48 h. Potency, µM (series often up to 46.2 µM), without a hit: at the top dose activity change, negative = growth inhibition, hits mostly inhibitors. 12% of 420,000 active. AID 686979, 2013; also: potency is read from the fitted curve at half-maximal effect; nearly all actives have a fitted effect of over 55% in size
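Chicken DT40 Tdp1-/- cells complemented with human TDP1, 400 cells/well, exposed to compounds plus 20 nM camptothecin for at least 48 h at 37 C; viability read as ATP content by CellTiter-Glo luminescence.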
HT1080 IDH1KD tx: qHTS for induction of synthetic lethality in tumor cells producing 2HG: qHTS for the HT-1080-IDH1KD cell line. HT-1080 IDH1 knockdown viability, ATP luminescence, 48 h. Potency, µM (titrated, usually from 46.1 µM), for inactives: top-dose activity, negative = toxicity, hits mostly cytotoxic. 2% of 360,000 active. AID 686971, 2013;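 also: potency is read from the fitted curve at half-maximal effect; 0% = DMSO wells and -100% = cell-free medium wells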
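IDH1KD HT-1080 cells, 750/well, RPMI + 5% FBS; compound pinned after 2 h settling; 48 h, 37 °C; CellTiter-Glo luminescence; % activity normalised to DMSO and no-cell wells; curves fitted, classed by r2 and efficacy.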
The depositor's hits bear a star; i = inactive; ? = inconclusive; . = no result given; [ ] = another dose, or the depositor's remark. Hits are enriched below; roughly 19% of the tested compounds scored in any of these assays. Unless noted, calls follow the shape of the dose curve; as a rule, active = well fitted curve in the direction sought with a large enough effect; inconclusive = small, poorly fitted or top-dose-only effect, or another doubt; inactive = no such curve, though single readings can be large; an effect the other way counts as inactive or inconclusive. Unless noted, % is scaled to controls: 0 for no effect and ±100 for the full control effect.

SMILES | TDP1 cell noCPT | uPA generation | HT1080NT lethal | IL-1B inflam inh | DT40 TDP1 CPT | HT1080 IDH1KD tx
COc1cc(/C=N/Nc2nc3c(c(=O)n(C)c(=O)n3C)n2Cc2ccccc2)ccc1OC(=O)c1ccco1 | 5.2µM* | 8% | 0% | ? | 5.8µM* | 1%
CCOc1ccc(NC(=S)N(Cc2ccc(Cl)cc2)Cc2ccco2)cc1 | ? | -2% | ? | ? | ? | ?
O=C1[C@H]2[C@@H](c3ccccc3)N[C@]3(CCCN(CC4CCCCC4)C3=O)[C@H]2C(=O)N1Cc1ccccc1 | ? | . | 3% | -19 | ? | -3%
COc1cccc(NC(=O)CCNC(=O)N2CC(=O)Nc3ccccc32)c1 | 30% | -21% | ? | 6 | -3% | -30%
CC(C)n1c(O)c(N=NC(=O)C2COc3ccccc3O2)c2ccccc21 (stereo not drawn) | ? | 2% | -24% | -89* | ? | ?
Cc1onc(-c2ccccc2Cl)c1C(=O)Nc1sc2c(c1C(N)=O)CCC(C)C2 (stereo not drawn) | -30% | -2% | -4% | -51* | 7% | -14%
COc1ccccc1CN1CCN(C2CCN(C(=O)NC(C)C)CC2)C(=O)C1=O | 0% | . | . | . | -11% | .
COc1ccc(-n2c(=O)c3ccc(C(=O)NCc4ccc(C)cc4)cc3n(Cc3ccc(Cl)cc3)c2=O)cc1 | -9% | . | . | . | -6% | .
CN1C(=O)[C@@](O)(c2cn(C)c3ccccc23)c2cc(Br)ccc21 | ? | . | -30% | 4 | ? | -19%
COc1cc(C2C(C#N)=C(N)N(c3ccc(F)cc3)C3=C2S(=O)(=O)CC3)ccc1O (stereo not drawn) | ? | -1% | -1% | -22 | 13µM* | 30%
Cc1cc(C)c(C)c(C(=O)C(=O)c2ccccc2)c1 | 1% | 4% | 13% | 25 | -2% | 24%
COc1cc(/C=N/Nc2nc3ccccc3[nH]2)ccc1O | 4.6µM* | ? | 10% | -105* | 6.5µM* | 6%
COc1ccc(C(=O)N2CCC3(CCN(CC(C)C)CC3)CC2)cc1 | -6% | . | . | . | -4% | .
COc1ccc(N2C3=C(CC4=C2CCCC4=O)C(=O)CCC3)cc1 | ? | 7% | -2% | -94* | ? | -13%
CCc1nn2c(=O)cc(COC(=O)c3cccc(NC(=O)c4cccs4)c3)nc2s1 | 15µM* | . | . | . | ? | .
CN(CCOc1ccccc1)CC(=O)Nc1ccc(Br)cc1F | 16µM* | -3% | ? | -23 | ? | ?
O=C(N1CCN(c2ccccc2F)CC1)C1(c2cccs2)CCOCC1 | 18µM* | 11% | -18% | -16 | ? | 14%
O=C(NCc1cccs1)C1CCN(S(=O)(=O)c2ccccc2F)CC1 | 0% | -9% | -1% | -6 | -2% | -2%
C=CCn1c(NCc2ccc(N(C)C)cc2)nc2ccccc21 | 2% | -1% | -7% | -3 | -23% | -12%
CCN(CC)c1cc2c(cc1F)c(=O)c(S(=O)(=O)c1ccccc1)cn2C | ? | . | . | . | -28% | .
CCOc1cc(N2CCOCC2)c(OCC)cc1NC(=O)CN1CCCC1 | -5% | 0% | 7% | 13 | 10% | 5%
CC(C)C[C@H]1CNC(=S)N1C[C@H]1CCCN1C[C@H](CC(C)C)N1C[C@H](Cc2ccccc2)N(CCc2ccccc2)C1=S | 21µM* | . | ? | ? | ? | -2%
CC(=O)Nc1ccc(NC(=O)c2ccc(-c3ccnn3C)c3ccoc23)cc1 | ? | . | -4% | -93* | ? | 0%
Cc1oc(-c2ccccc2NC(=O)C2CCCO2)nc1CNC(=O)c1cc(Cl)ccc1F (stereo not drawn) | -11% | . | . | . | 10%[9.04 µM] | .
Cc1ccccc1Cc1c(C)nc2nc(SCC(=O)NC(C)c3ccccc3)nn2c1C (stereo not drawn) | ? | . | . | . | 16µM* | .
SMILES | TDP1 cell noCPT | uPA generation | HT1080NT lethal | IL-1B inflam inh | DT40 TDP1 CPT | HT1080 IDH1KD tx
COc1ccc(Nc2ncnc3sc(-c4ccccc4)cc23)cc1OC | ? | 6% | -12% | ? | ? | -11%
COc1ccc(-n2c(COc3ccc(Cl)cc3)nnc2SCc2ccc(C#N)cc2)cc1 | 23µM* | ? | ? | -12 | ? | ?
CC(=O)N/C(=C/c1ccc(OS(=O)(=O)c2ccc(C)cc2)cc1)C(=O)NCCCO | -7% | 9% | 1% | 0 | -1% | -1%
COc1cc2c(C#CCCO)c(-c3ccsc3)oc(=O)c2cc1OC | 8.2µM* | ? | -12% | -73* | ? | -8%
CN1C[C@@H]2[C@@H]3C(=O)N(Cc4ccccc4)C(=O)[C@@H]3[C@](Cc3ccccc3)(C1=O)N2C(=O)c1ccc(Br)cc1 | ? | -1% | 5% | -9 | -7% | -2%
COc1ccc(Cc2c(-c3ccc(C#N)cc3)nc3c4ccccc4ccn23)c(C)c1 | ? | . | 3% | 21 | ? | 0%
COc1cccc(C2CC(c3ccc(Cl)cc3Cl)Nc3nc(N)nn32)c1 (stereo not drawn) | 23µM* | 0% | -16% | 16 | ? | -17%
COc1ccc(/C=N/Nc2nc3ccccc3c(=O)n2-c2ccccc2)cc1OC | ? | -5% | -17% | -19 | ? | -17%
CCN1CCN(C(=O)c2cnn(-c3cccc(C)c3)c2C2CCN(C(=O)OC(C)(C)C)CC2)CC1 | ? | . | . | . | 21µM* | .
CCCC[n+]1c2ccccc2cc2ccccc21 | 2.1µM* | 0% | 23µM* | -101* | 2.3µM* | ?
CSc1ccc(/C=C2/C(C)=C(CC(=O)O)c3cc(F)ccc32)cc1 | -7% | . | . | . | -21% | .
COc1ccc(-c2nc(C#N)c(N3CCCCC3)o2)cc1 | -26% | 6% | 8% | -11 | -5% | -1%
Cc1ccc(S(=O)(=O)Cc2ccc(C(=O)N3CCN(c4cccc(Cl)c4)CC3)o2)cc1 | 0.65µM* | . | . | . | 0.65µM* | .
O=C(CSc1nnc(SCc2ccccc2)s1)N/N=C/C=C\c1ccco1 | ? | -15% | -1% | 0 | ? | -2%
CCc1nc2c(OCc3ccc(OC(F)F)cc3)cccn2c1N(C)C(=O)c1ccc(OC)cc1 | 13µM* | . | ? | -22 | 18µM* | ?
Cc1ccc(Nc2nc3ccccc3[nH]2)nc1 | 16µM* | 2% | -1% | -53* | ? | 5%
CC(C)(O)C#Cc1ccc(C(=O)Nc2ccc3c(c2)OCO3)s1 | -15% | 2% | ? | -52* | ? | 7.3µM*
